# In PubChem BioAssay (NCI):
# About 83,000 compounds went through this panel and 20% of them were active in at least one assay; those are over-represented in the sample as a whole.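 Results are percent growth after 48 hours of single-concentration exposure. 100 means growth as in untreated cells, lower positive values show inhibition; negative values down to -100 show cell death.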 A number with no mark means an inactive call. Active and inactive are the calls of the source. How the source made its calls: active means growth percent below 10; inactive means the rest.
# Test system: HL-60(TB) leukemia
# Assay: NCI-60 one-dose screen, 48 h (100 = growth as untreated, 0 = no growth, -100 = all killed)
# Conditions: 10 µM unless noted
row,Structure (SMILES),growth
1,Cc1cc(C2=NNC(=O)Cc3cc4c(cc32)OCCO4)cc(C)c1N,21.6%
2,NC1C(N)C(N)C1N (centres undefined),93.8%
3,O=C1CCc2c(sc3[nH]c(=S)n(Cc4ccccc4)c(=O)c23)C1,10.9%
4,COc1ccc2c(c1)nc(N)c1c3cccnc3cn21,14.9%
5,COc1cc(/C=C/c2cc(/C=C/c3ccc(O)c(OC)c3)n(C(=O)Nc3ccc(Cl)cc3)n2)ccc1O,-20.9% (active)
6,Nc1nc(-c2cccnc2)nc2c1sc(=S)n2-c1ccccc1,99.3%
7,CCN(CC)CCOc1ccc(C(=O)/C=C\c2ccc(Cl)cc2Cl)cc1,-29.2% (active)
8,Cc1nc(NC(=O)COc2cccc(/C=C3\COc4ccccc4C3=O)c2)sc1C,-61.4% (active)
9,CCOC(=O)NNc1nncc2ccccc12,103%
10,COc1cccc(/C=C/C(=O)Nc2cc(OC)c3c(c2)OCO3)c1,78%
11,N#Cc1c(-c2ccccc2)cc(-c2ccccc2)n(CC(=O)O)c1=O,23.6%
12,COc1ccc(NC(=O)Nc2ccc(-c3cccnc3)cc2N2CCC(CO)CC2)cc1,88.6%
13,CCOC(=O)C#Cc1c(CC(=O)OCC)nnn1[C@H]1O[C@@H](CO)[C@@H]2OC(C)(C)O[C@@H]21,38%
14,N=c1sc2ccccc2n1CC(=O)O,114%
15,COc1cccc2c1C(=O)c1c(O)c3c(c(O)c1C2=O)C[C@@](O)(C(=O)CO)C[C@@H]3O[C@H]1C[C@H](N)[C@@H](O)[C@H](C)O1,3.13% (active)
16,Oc1ccccc1-c1nc2c3ccccc3c3ccccc3c2o1,88%
17,Cc1nccc2c3ccc(OCc4cn(-c5ccc(Cl)cc5)nn4)cc3n(CC(C)C)c12,-49.4% (active)

row,Structure (SMILES),growth
1,Nc1c(C(=O)c2ccccc2)sc2nc(-c3cccs3)cc(-c3cccs3)c12,22%
2,CC[C@H](C)[C@H](NC(=O)[C@@H](N)CCC(N)=O)C(=O)N[C@@H](Cc1ccc(O)cc1)C(=O)N[C@@H](CCCCN)C(=O)N[C@@H](CCCCN)C(=O)N[C@@H](Cc1ccc(O)cc1)C(=O)N[C@@H](CCCNC(=N)N)C(=O)N[C@H](C(=O)N[C@@H](Cc1c[nH]c2ccccc12)C(=O)N[C@@H](Cc1ccc(O)cc1)C(=O)N[C@@H](CCCNC(=N)N)C(=O)N[C@@H](CCCCN)C(=O)N[C@@H](C)C(=O)N[C@@H](Cc1c[nH]c2ccccc12)C(=O)N[C@@H](CCCCN)C(=O)N[C@H](C(=O)N[C@@H](CC(C)C)C(=O)NCC(=O)N[C@@H](CCCCN)C(=O)N[C@H](C(N)=O)C(C)C)C(C)C)[C@@H](C)O,13.9%
3,S=C(c1cccs1)N1CCN(c2cccc(Cl)c2)CC1,90.8%
4,NC1=NC(c2ccccc2OS(=O)(=O)c2ccc(Br)cc2)n2c(nc3ccccc32)N1 (centres undefined),69.7%
5,COc1cc(-c2cc(/C=C/C(=O)c3ccc4c(c3)OCO4)[nH]n2)cc(OC)c1OC,91.3%
6,Nc1c(C(=O)Nc2cccc3cnccc23)sc2nc3c(cc12)C(=O)CCC3,60.2%
7,CCn1c(=O)n(C)c2c(=O)n(C)c(=O)n(C)c21,101%
8,O=C1C=C(O)C(=O)C=C1O,91.2%
9,C[C@]12C[C@H](O)[C@H]3[C@@H](CCC4=CC(=O)CC[C@@]43C)[C@@H]1CC[C@@H]2C(=O)CO,81.8%
10,CC(=O)c1c(OCC#N)ccc2c(C)cc(=O)oc12,81.6%
11,CC(=O)O[C@]1(C(C)=O)CC[C@H]2[C@@H]3C=C(Cl)C4=CC(=O)CC[C@]4(C)[C@H]3CC[C@@]21C,104%
12,CC1(C)N=C(N)N=C(N)N1c1cccc(CCCCc2ccccc2)c1,-76% (active)
13,CC1=C(C(=O)Nc2ccc(F)cc2)C(c2ccccc2)C2=C(CC(C)(C)CC2=O)N1 (centres undefined),76%
14,COc1cc(-c2nc3sccn3c2-c2ccnc(NCCNS(=O)(=O)c3ccc(Cl)cc3)n2)ccc1F,9.59% (active)
15,Nc1cc(-c2ccccc2)ccc1O,49.7%
16,O=C1CCC(N2C(=O)c3cccc(NCCCC4CCN(CCNC(=O)c5cc6c(o5)C(=O)c5ccccc5C6=O)CC4)c3C2=O)C(=O)N1 (centres undefined),6.69% (active)
17,CCO/C=N/S(=O)(=O)c1cc2c(cc1Cl)NC=NS2(=O)=O,112%
